Compound activity as filed in PubChem.
In the library only some 22% were active in any assay of this set; here they are far more common.
CYP2C9 inh: human CYP2C9 inhibition | P11712 | CYP2C9 Supersomes, luciferin-H conversion, luminescence | inhibition, % at 5 µM | 20% of 96,000 active | AID 777;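 active means blocking of liver enzyme CYP2C9 beyond about 50% at 5 µM, limit read from the data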
CYP2C19 inh: inhibitors of human CYP2C19 | inhibition, % at 5 µM | CYP2C19 Supersomes, luciferin-H EGE luminescence, 30 min | 21% of 96,000 active | AID 778 | P33261;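 active means CYP2C19 inhibition above a set limit at 5 µM in the primary screen, cut at about 50% in these data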;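 further: plate controls were negative control wells for no effect and 2.5 mM tranylcypromine positive control for full effect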
Target sequence (P33261 whole entry, looked up): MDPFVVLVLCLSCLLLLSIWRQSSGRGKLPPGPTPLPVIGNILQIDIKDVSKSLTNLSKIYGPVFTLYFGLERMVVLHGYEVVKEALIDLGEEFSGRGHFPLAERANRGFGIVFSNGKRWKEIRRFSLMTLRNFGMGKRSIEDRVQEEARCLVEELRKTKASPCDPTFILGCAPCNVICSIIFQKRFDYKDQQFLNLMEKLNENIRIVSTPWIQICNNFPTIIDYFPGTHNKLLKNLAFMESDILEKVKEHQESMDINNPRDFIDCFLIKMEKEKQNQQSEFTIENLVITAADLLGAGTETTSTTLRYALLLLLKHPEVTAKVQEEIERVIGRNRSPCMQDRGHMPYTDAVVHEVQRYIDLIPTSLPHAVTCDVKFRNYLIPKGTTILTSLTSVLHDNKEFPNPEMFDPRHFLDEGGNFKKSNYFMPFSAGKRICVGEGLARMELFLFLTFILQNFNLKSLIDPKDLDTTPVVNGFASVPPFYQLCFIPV
CYP2C9 activ: activators of human CYP2C9; P11712; recombinant CYP2C9, luciferin-H conversion, luminescence; hits give high values; factor 1 = untreated enzyme, 0 = blocked; activation factor at 5 µM; 1.4% of 96,000 active; AID 1024;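 active means activation factor of 2 or more for CYP2C9 at a 5 µM dose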;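 further: 0 = sulfaphenazole-blocked wells and 1 = vehicle-only wells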
Measles CPE: protection of cells from measles virus. 1.5% of 140,000 active. Measles virus-infected cells, CPE protection, absorbance. protection (pct of control), % at 4 µM. AID 841; in the data active means protection mostly above about 24%, no sharp cut-off; inactive means mostly below about 26%
CYP2C19 activ: increases human CYP2C19 enzyme activity. P33261. activation factor at 5 µM. AID 1025. recombinant CYP2C19, luciferin-H EGE luminescence; hits give high values; 0 = fully inhibited enzyme, 1 = untreated enzyme. 96,000 tested, under 10 active;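 active means activation factor of at least 2 at 5 µM in the primary screen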;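 further: 0 = wells with 2.5 mM tranylcypromine and 1 = vehicle-only wells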
An asterisk follows results filed as active; . = not tested or not shown.

SMILES	CYP2C9 inh	CYP2C19 inh	CYP2C9 activ	Measles CPE	CYP2C19 activ
CCOc1ccc2nc(NC(=O)CSc3ccccc3)sc2c1	35.5	-1.2	0.6	2.7	1
Cc1ccc(S(=O)(=O)N(C(=O)c2ccncc2)c2ccc(OC(=O)c3ccncc3)c3ccccc23)c(C)c1	99.1*	97.3*	0	4.5	0
Cn1c(=O)c(C(=O)CSc2nnc(Nc3ccccc3)s2)c(N)n(Cc2ccccc2)c1=O	72.4*	3.3	0.3	17.8	1
O=C(Nc1ccc(N2CCOCC2)cc1)c1cc2ccccc2o1	14.9	14.9	0.9	7.0	0.9
C/C=C/C(=O)OCC(=O)Nc1c(Cl)cccc1Cl	26.2	39.7	0.7	29.8*	0.6
COc1ccc(-c2cc(C3CC3)nc3sc(C#N)c(N)c23)cc1	58.8*	57.2*	0.4	6.9	0.4
CC(C)CCn1c(N)c(S(=O)(=O)c2cccs2)c2nc3ccccc3nc21	84.8*	39.0	0.2	3.7	0.6
O=[N+]([O-])c1cccc(/C=N/Nc2nccnc2Cl)c1	19.7	59.5*	0.8	5.2	0.4
COC(=O)c1cccc(S(=O)(=O)N2CCC(n3nnc4cc(F)ccc43)CC2)c1	-10.9	45.6	1.1	12.4	0.5
Cc1ccc(S(=O)(=O)N(CCO)Cc2cc3ccc(C)c(C)c3[nH]c2=O)cc1	29.4	6.0	0.7	3.3	0.9
Cc1cccc(Cn2c(Sc3nc(C)cs3)nc3c2c(=O)[nH]c(=O)n3C)c1	1.4	7.6	1	6.7	0.9
NCC12CC3CC(CC(O)(C3)C1)C2	5.1	14.2	0.9	8.6	0.9
O=C(CCCOc1ccccc1)N1CCCc2ccccc21	31.8	48.6	0.7	19.2	0.5
CC(=O)Nc1ccc2c(c1)C(=O)c1ccccc1C2=O	63.2*	30.2	0.4	22.1	0.7
CNC(=O)CN(c1ccc(C(C)C)cc1)S(C)(=O)=O	-9.7	60.7*	1.1	4.9	0.4
CCOC(=O)N1CCN(C(=O)CN(c2cc(C(F)(F)F)ccc2Cl)S(C)(=O)=O)CC1	39.2	54.5*	0.6	8.0	0.5
Oc1ccc(-c2nc3ccccn3c2NCc2ccc3c(c2)OCO3)cc1	-4.3	68.2*	1	10.0	0.3
CN(C)c1ccc(/C=N/NC(=S)NCc2ccco2)cc1	.	.	.	9.4	.
CC(C)n1cnc2cc(NCc3ccccn3)ccc21	17.8	2.0	0.8	3.1	1
O=C(COC(=O)CN1C(=O)c2ccccc2C1=O)Nc1ccc(S(=O)(=O)N2CCCC2)cc1	35.5	-5.2	0.6	4.8	1.1
CCOc1ccc(C2C(C#N)=C(N)Oc3cc(C)n(Cc4ccco4)c(=O)c32)cc1OC (stereo not drawn)	16.4	3.6	0.8	14.8	1
CCCCCn1c(SCC(=O)OC)nc2c1c(=O)[nH]c(=O)n2C	9.8	4.0	0.9	17.5	1
CCOC(=O)C1=C(C)NC(=O)NC1c1cc2c(cc1Br)OCO2 (stereo not drawn)	.	.	.	7.5	.
Cc1onc(-c2ccccc2)c1C(=O)n1cc(Br)cn1	.	.	.	21.5	.
CCOC(=O)c1sc(N(Cc2ccccc2)C(=O)CSc2nnc(C3CC3)n2N)nc1C	99.2*	62.4*	0	23.0	0.4
SMILES	CYP2C9 inh	CYP2C19 inh	CYP2C9 activ	Measles CPE	CYP2C19 activ
CCOC(=O)c1c(-c2ccc(C)cc2)csc1NC(=O)CCN1CC(C)OC(C)C1 (stereo not drawn)	.	.	.	27.4	.
CC(=O)c1cc2c(cc1NC(=O)CCCC(=O)O)OCO2	-16.0	-22.7	1.2	7.0	1.2
Cc1oc2c(c1C(=O)c1ccccc1)C(=O)C(=O)c1ccccc1-2	89.7*	91.9*	0.1	-1.3	0.1
CCOc1ccc(-n2cc(C(=O)NCc3ccco3)c3cc(OC)c(OC)cc3c2=O)cc1	39.2	12.2	0.6	7.5	0.9
O=C(Nc1ncnc2sc3c(c12)CCC3)c1ccco1	-139.0	43.5	2.4*	9.9	0.6
Cc1ccc(C(=O)Nc2c3c(nn2C(C)(C)C)CS(=O)(=O)C3)cc1C	-11.8	98.8*	1.1	8.8	0
COc1ccc(-c2cc(=Nc3ccc(C)cc3)c3ccccc3o2)cc1	52.9*	34.3	0.5	3.9	0.7
Cc1ccc(CN2C(=O)CCSc3ccc(Cl)cc32)cc1	17.3	35.9	0.8	7.2	0.6
CC(=O)c1cccc(NC(=O)N2CCc3ccccc3C2)c1	56.5*	68.3*	0.4	8.7	0.3
CC(=O)c1ccc2c3c(ccc(O)c13)CC2	-142.2	32.1	2.4*	20.6	0.7
COc1ccc(-c2nn3c(-c4ccco4)nnc3s2)cc1OC	18.0	16.5	0.8	6.3	0.8
COc1cc2sc(C)nc2c2sccc12	4.4	39.8	1	2.1	0.6
COc1ccc(C(=O)Nc2ccccc2-c2nnn(CC(=O)NCc3ccco3)n2)cc1	74.7*	31.3	0.3	19.0	0.7
CC(C)Sc1nc(N2CCOCC2)c2c(c1C#N)CC(C)(C)SC2	95.0*	69.7*	0.1	7.2	0.3
CSc1nsc(SC)c1NC(=O)OCc1ccccc1	27.7	89.2*	0.7	21.0	0.1
Cc1ccc2nc(C3CCN(S(=O)(=O)c4ccc5ccccc5c4)CC3)[nH]c2c1	-195.3	37.8	3*	24.4	0.6
CCOc1ccc(NC(=O)C(=O)NCCCn2ccnc2)cc1	60.2*	72.8*	0.4	11.6	0.3
N#CC1=C(SCC(=O)NC2CCCCC2)NC(=O)CC1c1ccco1 (stereo not drawn)	58.7*	72.1*	0.4	1.4	0.3
CCc1nc2ccc(C)cc2c(C(=O)Oc2cccc3cccnc23)c1C	51.1*	-10.2	0.5	4.0	1.1
CSc1nnc(-c2ccc(NC(=O)CCc3ccccc3)cc2)n1C	1.2	10.7	1	2.7	0.9
CC1(C)CC(CCNC(=O)c2ccc(-n3cnnn3)cc2)CC(C)(C)N1	12.7	-3.4	0.9	29.8*	1
c1ccc(OCCOc2cccc3cccnc23)cc1	.	.	.	18.4	.
COc1ccccc1-n1c(-c2cccnc2)n[nH]c1=S	-3.3	-0.9	1	2.0	1
O=C(CSc1nc2c(c(=O)n1-c1ccc(F)cc1)SCC2)NCc1ccco1	7.8	3.1	0.9	28.1	1
O=C(COC(=O)c1cccc(S(=O)(=O)NCc2ccccc2)c1)Nc1ccccc1OC(F)F	21.3	59.5*	0.8	9.4	0.4
SMILES	CYP2C9 inh	CYP2C19 inh	CYP2C9 activ	Measles CPE	CYP2C19 activ
COC(=O)[C@H]1C[C@@H]1[C@H](NC(=O)c1cnccn1)c1ccccc1	.	.	.	1.6	.
COc1cc(OC)cc(C(=O)NC(=S)NCCc2ccccc2)c1	51.0*	47.5	0.5	1.7	0.5
Cc1ccc2c(c1)nnn2C1CCN(CC(=O)Nc2ccc3c(c2)OCCO3)CC1	50.1*	27.1	0.5	3.7	0.7
Cc1ccc(C(=O)COC(=O)C2C3C=CC(C3)C2C(=O)OCC(=O)c2ccc(C)c(C)c2)cc1C (stereo not drawn)	50.9*	28.8	0.5	4.9	0.7
O=C(CCCn1c(SCC(=O)c2ccc(Cl)cc2)nc2ccccc2c1=O)NCc1ccco1	54.5*	18.8	0.5	4.6	0.8
O=S(=O)(N1CCCCC1)N1CCCN(S(=O)(=O)N2CCCCC2)CC1	50.4*	25.4	0.5	7.2	0.7
Cc1nn(C(=O)c2cccs2)c(C)c1CN1C(=O)c2ccccc2C1=O	39.2	28.3	0.6	15.6	0.7
CC(=O)Nc1ccc(Br)cc1C(=O)C(=O)O	.	.	.	10.9	.
